From PubChem BioAssay AID376 (PDSP, 2006)
Screen size: about 2,000 compounds; about 250 (12%) were called active. This excerpt belongs to a sample that is enriched for actives. A number with no mark means an inactive call. Cut-off read from the data, not from the text of the source: active = hERG blockade below about -20% or above about 20%; inactive = in between.

Target: Voltage-gated inwardly rectifying potassium channel KCNH2 (Homo sapiens) (UniProt Q12809)
Assay: modulators of KCNH2 ion channel function, cellular (AID 376);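 note: 0% = buffer alone and 100% = reference blocker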
Conditions: hERG-expressing cells, channel activity single-concentration screen; concentration not given here

Sequence of Voltage-gated inwardly rectifying potassium channel KCNH2 (Homo sapiens) (Q12809 whole entry, looked up): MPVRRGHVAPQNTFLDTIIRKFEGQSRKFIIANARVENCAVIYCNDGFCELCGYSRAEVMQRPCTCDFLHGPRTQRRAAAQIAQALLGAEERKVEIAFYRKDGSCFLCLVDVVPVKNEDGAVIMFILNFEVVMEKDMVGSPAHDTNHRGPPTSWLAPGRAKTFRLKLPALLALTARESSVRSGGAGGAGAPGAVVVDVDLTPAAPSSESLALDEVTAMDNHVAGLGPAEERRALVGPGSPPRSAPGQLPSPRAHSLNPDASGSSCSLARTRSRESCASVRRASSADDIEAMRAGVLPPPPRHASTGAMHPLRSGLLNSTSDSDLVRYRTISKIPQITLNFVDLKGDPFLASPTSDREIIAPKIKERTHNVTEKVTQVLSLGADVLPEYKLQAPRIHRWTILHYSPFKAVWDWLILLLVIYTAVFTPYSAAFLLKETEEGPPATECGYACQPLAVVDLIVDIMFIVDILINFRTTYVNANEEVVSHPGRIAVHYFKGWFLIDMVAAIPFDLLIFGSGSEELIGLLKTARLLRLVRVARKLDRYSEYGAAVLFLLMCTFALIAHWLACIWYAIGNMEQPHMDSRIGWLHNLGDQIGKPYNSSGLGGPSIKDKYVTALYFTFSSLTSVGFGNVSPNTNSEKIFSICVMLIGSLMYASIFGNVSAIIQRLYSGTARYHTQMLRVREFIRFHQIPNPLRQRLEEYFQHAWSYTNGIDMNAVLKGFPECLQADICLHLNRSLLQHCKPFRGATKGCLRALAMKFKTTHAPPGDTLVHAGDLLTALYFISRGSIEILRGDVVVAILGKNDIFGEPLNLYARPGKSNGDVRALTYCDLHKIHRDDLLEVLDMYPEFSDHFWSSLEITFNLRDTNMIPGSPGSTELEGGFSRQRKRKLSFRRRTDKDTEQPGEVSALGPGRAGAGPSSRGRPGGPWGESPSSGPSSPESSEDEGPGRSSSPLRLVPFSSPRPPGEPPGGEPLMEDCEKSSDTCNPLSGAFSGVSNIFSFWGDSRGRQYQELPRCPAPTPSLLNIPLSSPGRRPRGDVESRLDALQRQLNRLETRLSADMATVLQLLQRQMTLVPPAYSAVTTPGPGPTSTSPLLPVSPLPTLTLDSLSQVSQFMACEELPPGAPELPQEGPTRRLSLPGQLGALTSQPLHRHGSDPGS

SMILES | hERG blockade
COc1cc2cc(c1Cl)N(C)C(=O)CC(OC(=O)C(C)C)C1(C)OC1C(C)C1CC(O)(NC(=O)O1)C(OC)C=CC=C(C)C2 (stereo unspecified) | 33% (active)
CC(Br)CN(CC(C)Br)c1ccc2c(c1)Cc1ccccc1-2 (stereo unspecified) | 3.41%
O=[As](O)(O)c1ccc2nc3cc([As](=O)(O)O)ccc3nc2c1 | 6.6%
O=S(=O)(O)C(=Cc1ccccc1)c1ccccc1 (tested in a mixture with another compound) | -5.32%
Cc1c(C(C)C2NCC(C)CC2O)ccc2c1CC1C2CC=C2CC(O)CCC21C (stereo unspecified) | 75.5% (active)
CC1(C)CC(=N[N-]C(N)=[SH+])CC(C)(C)N1.CC1(C)CC(=N[N-]C(N)=[SH+])CC(C)(C)N1.[Ni] | -0.871%
NCCCN1CCN(c2ccccc2)CC1 | -0.441%
Nc1ccccc1O.O.O=C(O)C1[O][Sb][O]C1C(=O)O (stereo unspecified) | 16.3%
CCC1=C(CC2NCCc3cc(OC)c(OC)cc32)CC2c3ccccc3CCN2C1 (stereo unspecified) | 46% (active)
O=C(O)c1cc(N=Nc2ccc([As](=O)(O)O)cc2)ccc1O | 3.08%
CS(=N)(=O)CCC(N)P(=O)(O)O (stereo unspecified) | -8.23%
c1cc(CCN2CCCCC2)ccn1 | -7.49%
O=C(O)C(Br)C(Br)C(=O)O (stereo unspecified) | 10.9%
O=C(O)C1[O][Sb][O]C(C(=O)O)C1O (stereo unspecified) | -9.98%
NC(Cc1ccccc1)P(=O)(O)O (stereo unspecified) | 1.7%
Nc1nc(N)c(N=Nc2ccc([As](=O)(O)O)c(O)c2)c(N)n1 | -5.01%
NNc1c(C(N)=O)c2c(N)ncnc2n1C1OC(CO)C(O)C1O (stereo unspecified) | 6.28%
CC(CN(C)C)C(C#N)(c1ccccc1)c1ccccc1 (stereo unspecified) | 3.3%
COc1cc2c(cc1OC)C13CCN4CC5=CCOC(CC(=O)O)C(C5CC41)C3N2 (stereo unspecified) | 2.07%
CC(O)CN(CCN(CC(C)O)CC(C)O)CC(C)O.O=[N+]([O-])[O-].[Cu+2] (stereo unspecified) | 13.4%
CC1CCC2N(C1)CC1C3(O)CC45OC6(O)C(O)CCC4(C)C6CCC5C3(O)CC(O)C1(O)C2(C)O (stereo unspecified) | 12.9%

SMILES | hERG blockade
CC(C)c1ccc(C(O)(C(=O)O)c2ccc(C(C)C)cc2)cc1 | 7.38%
CC(Br)(C(=O)O)C(Br)C(=O)O (stereo unspecified) | 11.1%
CN1CC(C(=O)NC2(C)OC3(O)C4CCCN4C(=O)C(Cc4ccccc4)N3C2=O)C=C2c3cccc4[nH]cc(c34)CC21 (stereo unspecified) | 6.97%
CC12CN(CC[N+](C)(C)C)CC1(C)C1CCC2O1 (stereo unspecified) | -0.461%
CC(=O)OC1=CC2=CCC3C4CCC(=O)C4(C)CC(=O)C3(S)C2(C)CC1 (stereo unspecified) | -3.78%
CCC1(CCSC(=N)N)C(=O)NC(=O)NC1=O | -24.7% (active)
O=C(O)C(Cc1cnc[nH]1)N1C(=O)c2ccccc2C1=O (stereo unspecified) | 14.2%
Nc1nnnn1CCO | -1.1%
Cn1c(=O)c2[nH]cnc2n(C)c1=O.[CH2-]C(Cc1cccc2cc(C(=O)O)c(=O)oc12)OC.[Hg+2].[OH-] (stereo unspecified) | -6.48%
ClCC[N+]12CC[N+](CCCl)(CC1)C2 (tested in a mixture with another compound) | 11.5%
c1ccc2c(c1)Sc1ccccc1N2CC1CN2CCC1CC2 (stereo unspecified) | 69.3% (active)
CCNC(C)(C)C(SS)c1ccc(Br)cc1 (stereo unspecified) | -7.7%
N#CS.N=C=S.N=C=S.[Cu+2].[NH2-].[NH2-].[NH2-].[NH2-].c1ccc2ncccc2c1 | 6.79%
CC(C)=CC1C(C(=O)OCc2cc3c(cc2Cl)OCO3)C1(C)C (stereo unspecified) | 1.35%
O=C(O)CC1NCc2cc3ccccc3nc21 (stereo unspecified) | -11.4%
NCC(O)CSP(=O)(O)O (stereo unspecified) | -13.3%
Oc1ccc(C(O)C2CCCCN2)cc1O (stereo unspecified) | 1.5%
O=c1[nH]c2ccccc2n1CCCN1CCC(n2c(=O)[nH]c3cc(Cl)ccc32)CC1 | 67.7% (active)
O=P(O)(O)CCP(=O)(O)O | -9.16%
Nc1cc[c]([Hg])cc1.Nc1nc2c(ncn2C2OC(CO)C(O)C2O)c(=[SH+])[nH]1 (stereo unspecified) | 2%
CC1CCC2(O)C3(C)CC4(O)OC2(C1O)C1(O)C3(O)C(OC(=O)c2ccc[nH]2)C(O)(C(C)C)C41C (stereo unspecified) | 2.45%

SMILES | hERG blockade
O=C(O)C1C2c3ccccc3C(c3ccccc32)C1C(=O)NCC1CC1 (stereo unspecified) | -8.3%
COc1cc2c3cc1Oc1c(O)c(OC)cc4c1C(Cc1ccc(cc1)Oc1cc(ccc1O)CC3N(C)CC2)N(C)CC4 (stereo unspecified) | 38.6% (active)
NC(CP(=O)(O)O)C(=O)O (stereo unspecified) | 0.269%
CCNCCC1(CC)C(=O)NC(=O)NC1=O | -21.7% (active)
CSc1ccc2c(c1)c(CCN)c(C)n2Cc1ccccc1Cl | 102% (active)
CC12CCC(CN(CCC[N+](C)(C)C)C1)C2(C)C (stereo unspecified) | 4.55%
CCC1(O)C(=O)OCc2c1cc1n(c2=O)Cc2cc3c(NC(=O)CN)cccc3nc2-1 (stereo unspecified) | 7.93%
NC(Cc1c[nH]c2cc([N+](=O)[O-])ccc12)C(=O)O (stereo unspecified) | -0.372%
O=C(CCN1CC2CCC(CC2)C1)c1cccs1 | 29.2% (active)
Nc1c(C(=O)Nc2ccc([As](=O)(O)O)cc2)cnc2nnnn12 | 6.38%
O=P(O)(OP(=O)(O)c1ccccc1)c1ccccc1 (tested in a mixture with another compound) | -3.18%
Cc1ccc(S(=O)ON2CCC(C(=O)O)(c3ccccc3)CC2)cc1 (stereo unspecified) | 4.76%
COc1cccc2c1C(=O)c1c(O)c3c(c(O)c1C2=O)CC(O)(C(C)=NO)CC3OC1CC(N)C(O)C(C)O1 (stereo unspecified) | 36.3% (active)
Nc1nc(N)c(N=Nc2ccc([As](=O)(O)O)cc2)c(=O)[nH]1 | 13.9%
CC1=C2C(=O)C3C(CC=C4CC(O)CCC43C)C2CCC12OC1CC(C)CNC1C2C (stereo unspecified) | 18.8%
CN(C)CCC(C#N)(c1ccccc1)c1ccccc1 | 6.53%
O=C(c1ccccc1)C1C(c2ccccc2[N+](=O)[O-])N1C1CCCCC1 (stereo unspecified) | 24.1% (active)
O=C(O)C(O)(c1ccc(-c2ccccc2)cc1)c1ccc(-c2ccccc2)cc1 | 33.6% (active)
O=C(O)CC1OCC=C2CN3CCC45c6ccccc6NC4C1C2CC35 (stereo unspecified) | -7.07%
